# Laboratory results as given in PMC7862700, “An all-to-all approach to the identification of sequence-specific readers for epigenetic DNA modifications on cytosine”.
# Assays:
# Test in all cases: DAPPL (digital affinity profiling via proximity ligation, sequencing); 10 mM Tris-HCl pH 7.5, 50 mM NaCl, 1 mM DTT, 4% glycerol, room temperature, 30 min; GST-TFs on glutathione beads, 16-mer random dsDNA library, 0.1% formaldehyde crosslink after washing; high values mean tight binding
# FEV = molecular target: T1, FEV (Homo sapiens, UniProt Q99581 1-238); conditions: protein: recombinant; tags: N-terminal GST; dsDNA, one strand shown
# T1 sequence: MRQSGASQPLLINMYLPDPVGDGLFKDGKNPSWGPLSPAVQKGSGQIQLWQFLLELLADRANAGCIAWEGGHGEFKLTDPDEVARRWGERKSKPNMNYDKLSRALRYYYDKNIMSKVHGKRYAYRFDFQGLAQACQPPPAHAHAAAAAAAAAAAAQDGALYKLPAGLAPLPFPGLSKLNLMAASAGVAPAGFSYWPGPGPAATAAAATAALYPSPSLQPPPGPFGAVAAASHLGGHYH
# Outline: (§1)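 Human transcription factors were made in yeast as GST fusions, captured on glutathione beads and barcoded with DNA. With a tag-only sample included, the pool was incubated with 200 nmole of a random double-stranded 16-mer DNA library in Tris/NaCl/DTT/glycerol buffer at room temperature for 30 min, then crosslinked with 0.1% formaldehyde after washing, ligated by proximity, amplified and sequenced. For binding signal, each hexamer's read frequency for a factor is divided by its frequency for the tag-only sample.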
# ETV5 = ETV5 (Homo sapiens, UniProt P41161 1-510); conditions: protein: recombinant; tags: N-terminal GST; dsDNA, one strand shown
# Sequence of ETV5 (P41161 whole entry): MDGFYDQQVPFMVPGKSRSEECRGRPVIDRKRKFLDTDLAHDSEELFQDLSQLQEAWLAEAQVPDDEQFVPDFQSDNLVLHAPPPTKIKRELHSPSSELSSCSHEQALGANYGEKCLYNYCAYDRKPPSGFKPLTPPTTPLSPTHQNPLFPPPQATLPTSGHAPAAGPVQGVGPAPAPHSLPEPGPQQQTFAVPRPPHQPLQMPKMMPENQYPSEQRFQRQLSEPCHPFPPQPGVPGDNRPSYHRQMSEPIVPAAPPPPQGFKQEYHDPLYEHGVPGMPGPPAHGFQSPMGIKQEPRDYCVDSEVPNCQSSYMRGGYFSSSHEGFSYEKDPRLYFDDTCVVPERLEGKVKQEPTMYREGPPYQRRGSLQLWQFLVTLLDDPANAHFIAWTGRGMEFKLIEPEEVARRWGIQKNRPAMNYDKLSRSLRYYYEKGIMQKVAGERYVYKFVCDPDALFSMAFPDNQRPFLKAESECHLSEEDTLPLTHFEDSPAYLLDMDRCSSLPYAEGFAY
# Outline: as §1
# HSF1 = HSF1 (Homo sapiens, UniProt Q00613 1-529); conditions: protein: recombinant; tags: N-terminal GST; chain copies: 3; dsDNA, one strand shown
# Sequence of HSF1 (Q00613 whole entry): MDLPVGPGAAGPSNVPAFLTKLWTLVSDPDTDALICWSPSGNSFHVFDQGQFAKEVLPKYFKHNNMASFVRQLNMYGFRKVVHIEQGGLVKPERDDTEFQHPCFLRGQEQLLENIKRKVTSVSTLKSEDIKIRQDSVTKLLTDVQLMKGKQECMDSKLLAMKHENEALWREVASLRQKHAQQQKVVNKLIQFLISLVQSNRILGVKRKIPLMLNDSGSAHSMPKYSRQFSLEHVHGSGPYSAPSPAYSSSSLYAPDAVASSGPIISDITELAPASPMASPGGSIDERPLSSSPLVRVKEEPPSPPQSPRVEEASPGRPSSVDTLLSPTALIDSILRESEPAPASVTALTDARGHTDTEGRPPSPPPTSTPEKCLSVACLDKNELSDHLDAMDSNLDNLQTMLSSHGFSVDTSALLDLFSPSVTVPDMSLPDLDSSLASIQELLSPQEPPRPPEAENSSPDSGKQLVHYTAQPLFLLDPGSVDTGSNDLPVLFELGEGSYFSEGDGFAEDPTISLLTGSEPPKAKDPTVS
# Outline: as §1
# SPIC = molecular target: T2, SPIC (Homo sapiens, UniProt Q8N5J4 1-248); conditions: protein: recombinant; tags: N-terminal GST; dsDNA, one strand shown
# T2 sequence: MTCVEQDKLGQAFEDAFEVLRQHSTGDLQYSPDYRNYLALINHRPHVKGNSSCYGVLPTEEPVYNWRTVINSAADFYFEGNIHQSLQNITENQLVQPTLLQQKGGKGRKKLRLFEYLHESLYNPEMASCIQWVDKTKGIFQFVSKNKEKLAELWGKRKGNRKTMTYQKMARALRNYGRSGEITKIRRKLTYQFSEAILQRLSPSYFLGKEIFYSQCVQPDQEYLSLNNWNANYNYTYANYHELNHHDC
# Outline: as §1
# ELF4 = ELF4 (Homo sapiens, UniProt Q99607 1-663); conditions: protein: recombinant; tags: N-terminal GST; dsDNA, one strand shown
# Sequence of ELF4 (Q99607 whole entry): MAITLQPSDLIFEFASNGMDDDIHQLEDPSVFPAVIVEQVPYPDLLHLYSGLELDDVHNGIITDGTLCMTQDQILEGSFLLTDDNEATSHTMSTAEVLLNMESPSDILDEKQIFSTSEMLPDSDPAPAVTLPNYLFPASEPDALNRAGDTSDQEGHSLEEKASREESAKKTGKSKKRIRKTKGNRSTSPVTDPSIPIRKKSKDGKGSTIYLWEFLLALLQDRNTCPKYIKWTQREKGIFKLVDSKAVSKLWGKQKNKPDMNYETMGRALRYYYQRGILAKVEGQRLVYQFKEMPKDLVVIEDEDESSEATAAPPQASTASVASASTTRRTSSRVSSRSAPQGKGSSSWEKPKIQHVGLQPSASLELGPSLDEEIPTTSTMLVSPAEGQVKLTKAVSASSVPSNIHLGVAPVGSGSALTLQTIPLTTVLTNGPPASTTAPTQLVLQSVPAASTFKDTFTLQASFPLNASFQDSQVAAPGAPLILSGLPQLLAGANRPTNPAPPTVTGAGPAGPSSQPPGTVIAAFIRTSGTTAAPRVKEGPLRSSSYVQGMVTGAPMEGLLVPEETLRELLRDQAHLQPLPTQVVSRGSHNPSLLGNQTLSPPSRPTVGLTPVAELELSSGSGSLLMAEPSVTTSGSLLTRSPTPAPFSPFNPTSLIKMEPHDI
# Outline: as §1
# ELK4 = molecular target: T3, ELK4 (Homo sapiens, UniProt P28324-2 1-405); conditions: protein: recombinant; tags: N-terminal GST; dsDNA, one strand shown
# T3 sequence: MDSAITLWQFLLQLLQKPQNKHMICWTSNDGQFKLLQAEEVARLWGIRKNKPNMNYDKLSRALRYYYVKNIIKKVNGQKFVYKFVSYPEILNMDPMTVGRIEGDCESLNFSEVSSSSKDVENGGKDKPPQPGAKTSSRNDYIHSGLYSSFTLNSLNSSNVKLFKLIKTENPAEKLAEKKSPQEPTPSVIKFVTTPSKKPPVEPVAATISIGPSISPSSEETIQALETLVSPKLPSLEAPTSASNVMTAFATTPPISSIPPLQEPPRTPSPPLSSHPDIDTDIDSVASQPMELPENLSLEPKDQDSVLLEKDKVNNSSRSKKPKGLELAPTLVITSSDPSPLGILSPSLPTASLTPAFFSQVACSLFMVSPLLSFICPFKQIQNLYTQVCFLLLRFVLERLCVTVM
# Outline: as §1
# ETV2 = molecular target: T4, ETV2 (Homo sapiens, UniProt O00321 1-342); conditions: protein: recombinant; tags: N-terminal GST; dsDNA, one strand shown
# T4 sequence: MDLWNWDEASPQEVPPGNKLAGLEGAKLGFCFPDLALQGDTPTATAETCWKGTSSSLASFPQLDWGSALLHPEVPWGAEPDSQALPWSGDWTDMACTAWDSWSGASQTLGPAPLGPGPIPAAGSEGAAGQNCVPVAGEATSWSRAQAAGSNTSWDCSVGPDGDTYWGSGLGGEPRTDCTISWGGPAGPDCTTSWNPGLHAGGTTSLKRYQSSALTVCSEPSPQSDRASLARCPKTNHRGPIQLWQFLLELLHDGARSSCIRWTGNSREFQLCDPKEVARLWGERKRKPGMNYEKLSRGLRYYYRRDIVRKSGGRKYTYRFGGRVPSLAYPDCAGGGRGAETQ
# Outline: as §1
# ELF3 = molecular target: T5, ELF3 (Homo sapiens, UniProt P78545 1-371); conditions: protein: recombinant; tags: N-terminal GST; dsDNA, one strand shown
# T5 sequence: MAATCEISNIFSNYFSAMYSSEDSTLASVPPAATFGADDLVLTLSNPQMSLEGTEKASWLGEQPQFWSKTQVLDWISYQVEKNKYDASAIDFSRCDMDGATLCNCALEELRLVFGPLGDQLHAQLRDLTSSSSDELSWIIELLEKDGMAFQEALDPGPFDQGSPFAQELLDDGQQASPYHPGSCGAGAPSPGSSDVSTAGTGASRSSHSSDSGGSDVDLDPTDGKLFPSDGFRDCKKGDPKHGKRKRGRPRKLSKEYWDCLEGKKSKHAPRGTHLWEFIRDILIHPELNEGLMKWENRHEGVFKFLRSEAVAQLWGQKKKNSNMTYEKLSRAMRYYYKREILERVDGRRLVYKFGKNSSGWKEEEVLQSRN
# Outline: as §1
# CRX = CRX (Homo sapiens, UniProt O43186 1-299); conditions: protein: recombinant; tags: N-terminal GST; dsDNA, one strand shown
# Sequence of CRX (O43186 whole entry): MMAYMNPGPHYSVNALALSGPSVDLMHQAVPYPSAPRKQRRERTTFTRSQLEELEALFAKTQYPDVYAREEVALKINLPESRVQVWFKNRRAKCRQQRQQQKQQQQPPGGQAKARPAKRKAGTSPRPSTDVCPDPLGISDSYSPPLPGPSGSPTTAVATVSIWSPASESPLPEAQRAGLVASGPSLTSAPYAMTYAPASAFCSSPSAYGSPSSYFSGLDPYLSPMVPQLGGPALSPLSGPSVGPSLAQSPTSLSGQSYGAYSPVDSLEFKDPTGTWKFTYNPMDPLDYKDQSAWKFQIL
# Outline: as §1
# ETV1 = ETV1 (Homo sapiens, UniProt P50549 1-477); conditions: protein: recombinant; tags: N-terminal GST; dsDNA, one strand shown
# Sequence of ETV1 (P50549 whole entry): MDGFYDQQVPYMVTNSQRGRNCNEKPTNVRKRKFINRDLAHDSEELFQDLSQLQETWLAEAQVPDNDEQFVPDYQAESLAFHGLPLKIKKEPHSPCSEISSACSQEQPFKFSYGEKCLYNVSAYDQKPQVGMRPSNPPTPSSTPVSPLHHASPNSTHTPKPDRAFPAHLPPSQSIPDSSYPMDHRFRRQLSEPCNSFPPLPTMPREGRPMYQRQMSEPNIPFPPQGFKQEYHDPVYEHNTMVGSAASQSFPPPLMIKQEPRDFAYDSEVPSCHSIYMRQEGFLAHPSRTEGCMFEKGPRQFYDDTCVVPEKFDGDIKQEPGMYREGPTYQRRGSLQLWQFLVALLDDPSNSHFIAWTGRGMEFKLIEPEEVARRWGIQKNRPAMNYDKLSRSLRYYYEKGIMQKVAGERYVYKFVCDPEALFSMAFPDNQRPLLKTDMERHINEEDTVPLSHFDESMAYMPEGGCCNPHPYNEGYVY
# Outline: as §1
# ERF = molecular target: T6, ERF (Homo sapiens, UniProt P50548 1-548); conditions: protein: recombinant; tags: N-terminal GST; dsDNA, one strand shown
# T6 sequence: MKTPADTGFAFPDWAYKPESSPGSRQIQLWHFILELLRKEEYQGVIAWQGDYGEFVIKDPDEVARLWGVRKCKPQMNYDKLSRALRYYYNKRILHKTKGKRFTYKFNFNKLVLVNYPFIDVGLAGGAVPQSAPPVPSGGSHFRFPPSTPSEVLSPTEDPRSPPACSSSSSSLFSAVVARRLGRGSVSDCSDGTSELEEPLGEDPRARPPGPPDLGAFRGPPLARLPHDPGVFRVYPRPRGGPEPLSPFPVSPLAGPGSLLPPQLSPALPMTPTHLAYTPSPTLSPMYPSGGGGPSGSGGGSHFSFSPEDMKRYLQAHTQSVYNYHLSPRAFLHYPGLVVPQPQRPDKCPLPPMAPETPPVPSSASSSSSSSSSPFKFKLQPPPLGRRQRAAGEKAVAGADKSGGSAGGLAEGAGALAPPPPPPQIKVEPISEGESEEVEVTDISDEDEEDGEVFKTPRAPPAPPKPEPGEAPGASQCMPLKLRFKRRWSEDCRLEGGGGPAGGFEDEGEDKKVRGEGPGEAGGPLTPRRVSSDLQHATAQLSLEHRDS
# Outline: as §1
# ETV3L = molecular target: T7, ETV3L (Homo sapiens, UniProt Q6ZN32 1-361); conditions: protein: recombinant; tags: N-terminal GST; dsDNA, one strand shown
# T7 sequence: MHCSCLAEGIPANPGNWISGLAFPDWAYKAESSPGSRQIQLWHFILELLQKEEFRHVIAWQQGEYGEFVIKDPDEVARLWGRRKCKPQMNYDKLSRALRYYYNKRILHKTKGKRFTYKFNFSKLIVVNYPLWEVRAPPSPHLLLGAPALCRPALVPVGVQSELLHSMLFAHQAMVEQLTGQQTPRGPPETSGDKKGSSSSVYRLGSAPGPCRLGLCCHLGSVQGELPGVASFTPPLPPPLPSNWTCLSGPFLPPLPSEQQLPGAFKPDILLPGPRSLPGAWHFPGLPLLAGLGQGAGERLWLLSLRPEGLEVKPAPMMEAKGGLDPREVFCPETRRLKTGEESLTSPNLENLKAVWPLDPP
# Outline: as §1
# ETS2 = molecular target: T8, ETS2 (Homo sapiens, UniProt P15036 1-469); conditions: protein: recombinant; tags: N-terminal GST; dsDNA, one strand shown
# T8 sequence: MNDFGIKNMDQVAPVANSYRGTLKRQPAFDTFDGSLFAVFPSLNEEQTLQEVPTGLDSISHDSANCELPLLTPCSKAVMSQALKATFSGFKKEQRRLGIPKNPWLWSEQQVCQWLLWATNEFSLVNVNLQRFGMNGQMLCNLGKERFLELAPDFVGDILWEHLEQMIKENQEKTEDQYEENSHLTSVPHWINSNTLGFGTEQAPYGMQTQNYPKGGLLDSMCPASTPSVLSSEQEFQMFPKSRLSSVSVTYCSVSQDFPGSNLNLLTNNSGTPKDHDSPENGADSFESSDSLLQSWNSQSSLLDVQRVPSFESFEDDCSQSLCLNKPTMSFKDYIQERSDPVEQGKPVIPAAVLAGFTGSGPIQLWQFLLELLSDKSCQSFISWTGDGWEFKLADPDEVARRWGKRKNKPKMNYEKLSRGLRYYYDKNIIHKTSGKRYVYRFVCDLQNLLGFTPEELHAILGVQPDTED
# Outline: as §1
# SPDEF = molecular target: T9, SPDEF (Homo sapiens, UniProt O95238 1-335); conditions: protein: recombinant; tags: N-terminal GST; dsDNA, one strand shown
# T9 sequence: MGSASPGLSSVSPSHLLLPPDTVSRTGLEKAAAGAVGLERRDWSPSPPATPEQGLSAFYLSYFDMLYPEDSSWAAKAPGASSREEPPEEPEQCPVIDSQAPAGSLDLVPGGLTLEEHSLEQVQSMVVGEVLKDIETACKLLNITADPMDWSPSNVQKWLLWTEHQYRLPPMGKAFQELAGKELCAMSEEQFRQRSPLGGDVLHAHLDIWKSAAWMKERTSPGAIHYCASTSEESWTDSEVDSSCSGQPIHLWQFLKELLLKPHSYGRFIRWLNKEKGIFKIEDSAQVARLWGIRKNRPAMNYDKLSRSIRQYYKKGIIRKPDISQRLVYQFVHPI
# Outline: as §1
# ETV7 = molecular target: T10, ETV7 (Homo sapiens, UniProt Q9Y603 1-341); conditions: protein: recombinant; tags: N-terminal GST; dsDNA, one strand shown
# T10 sequence: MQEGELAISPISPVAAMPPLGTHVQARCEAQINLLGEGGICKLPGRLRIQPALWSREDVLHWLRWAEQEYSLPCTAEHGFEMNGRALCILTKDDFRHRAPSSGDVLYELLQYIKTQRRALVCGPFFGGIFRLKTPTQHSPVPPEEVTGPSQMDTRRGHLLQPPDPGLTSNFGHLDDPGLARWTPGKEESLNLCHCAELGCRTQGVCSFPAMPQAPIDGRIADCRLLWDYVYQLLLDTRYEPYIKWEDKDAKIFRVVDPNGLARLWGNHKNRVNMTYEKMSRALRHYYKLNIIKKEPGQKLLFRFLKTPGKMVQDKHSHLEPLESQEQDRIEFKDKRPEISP
# Outline: as §1
# ELF5 = molecular target: T11, ELF5 (Homo sapiens, UniProt Q9UKW6-2 1-255); conditions: protein: recombinant; tags: N-terminal GST; dsDNA, one strand shown
# T11 sequence: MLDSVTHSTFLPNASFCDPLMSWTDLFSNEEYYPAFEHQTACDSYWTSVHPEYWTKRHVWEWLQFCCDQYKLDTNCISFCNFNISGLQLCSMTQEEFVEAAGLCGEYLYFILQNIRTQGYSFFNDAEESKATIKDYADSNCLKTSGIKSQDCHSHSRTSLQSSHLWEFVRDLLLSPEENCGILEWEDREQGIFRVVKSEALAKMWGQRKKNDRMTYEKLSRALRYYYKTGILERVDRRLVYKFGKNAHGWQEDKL
# Outline: as §1
# ETV3 = molecular target: T12, ETV3 (Homo sapiens, UniProt P41162-2 1-143); conditions: protein: recombinant; tags: N-terminal GST; dsDNA, one strand shown
# T12 sequence: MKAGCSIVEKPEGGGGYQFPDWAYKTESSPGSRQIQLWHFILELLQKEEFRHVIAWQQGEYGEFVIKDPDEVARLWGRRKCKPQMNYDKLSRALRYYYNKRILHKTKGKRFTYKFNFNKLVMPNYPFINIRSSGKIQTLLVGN
# Outline: as §1
# ETV6 = ETV6 (Homo sapiens, UniProt P41212 1-452); conditions: protein: recombinant; tags: N-terminal GST; dsDNA, one strand shown
# Sequence of ETV6 (P41212 whole entry): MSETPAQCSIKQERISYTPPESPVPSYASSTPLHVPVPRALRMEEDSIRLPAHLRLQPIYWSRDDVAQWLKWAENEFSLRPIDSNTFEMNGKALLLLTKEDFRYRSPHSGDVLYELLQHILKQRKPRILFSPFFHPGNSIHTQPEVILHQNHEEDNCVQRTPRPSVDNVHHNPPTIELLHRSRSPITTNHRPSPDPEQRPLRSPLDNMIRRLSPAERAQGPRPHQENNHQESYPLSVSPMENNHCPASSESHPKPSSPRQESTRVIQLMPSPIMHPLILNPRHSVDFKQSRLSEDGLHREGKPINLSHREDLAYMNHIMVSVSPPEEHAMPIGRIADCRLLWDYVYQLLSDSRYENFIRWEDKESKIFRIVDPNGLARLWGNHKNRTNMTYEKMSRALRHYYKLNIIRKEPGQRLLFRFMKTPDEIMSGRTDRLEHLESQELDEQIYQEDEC
# Outline: as §1
sequence,measurement,setting,value
TTCTCA,binding signal,FEV,"1.3 fold enrichment (6-mer frequency, TF over GST control)"
same,binding signal,ETV5,"1.33 fold enrichment (6-mer frequency, TF over GST control)"
same,binding signal,HSF1,"1.65 fold enrichment (6-mer frequency, TF over GST control)"
same,binding signal,SPIC,"1.5 fold enrichment (6-mer frequency, TF over GST control)"
same,binding signal,ELF4,"1.27 fold enrichment (6-mer frequency, TF over GST control)"
same,binding signal,ELK4,"1.34 fold enrichment (6-mer frequency, TF over GST control)"
same,binding signal,ETV2,"1.32 fold enrichment (6-mer frequency, TF over GST control)"
same,binding signal,ELF3,"1.39 fold enrichment (6-mer frequency, TF over GST control)"
same,binding signal,CRX,"1.34 fold enrichment (6-mer frequency, TF over GST control)"
same,binding signal,ETV1,"1.35 fold enrichment (6-mer frequency, TF over GST control)"
same,binding signal,ERF,"1.21 fold enrichment (6-mer frequency, TF over GST control)"
same,binding signal,ETV3L,"1.23 fold enrichment (6-mer frequency, TF over GST control)"
same,binding signal,ETS2,"1.21 fold enrichment (6-mer frequency, TF over GST control)"
same,binding signal,SPDEF,"1.17 fold enrichment (6-mer frequency, TF over GST control)"
same,binding signal,ETV7,"1.26 fold enrichment (6-mer frequency, TF over GST control)"
same,binding signal,ELF5,"1.23 fold enrichment (6-mer frequency, TF over GST control)"
same,binding signal,ETV3,"1.34 fold enrichment (6-mer frequency, TF over GST control)"
same,binding signal,ETV6,"1.26 fold enrichment (6-mer frequency, TF over GST control)"
